Activity calls are given as the source filed them. A call without a number means that no potency is given here. Unless noted, calls follow the shape of the full dose curve.
system: not listed separately; experiment: qHTS assay to identify small molecule antagonists of the thyroid receptor (TR) signaling pathway - cell viability counter screen (AID 743064; active = well fitted curve in the direction sought with a large enough effect in the repeat runs; inconclusive = weak or mixed curves; inactive = no such curve, though single readings can be large; an effect the other way counts as inactive or inconclusive; also: nearly all actives have a fitted effect of over 50% in size; also: potency is read from the fitted curve at half-maximal effect); details: GH3.TRE-Luc viability, CellTiter-Fluor, 24 h; series mostly up to 70.3 µM
Procedure, shortened: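 GH3.TRE-Luc rat pituitary cells carrying a TRE-luciferase reporter were treated with compound plus 1 nM T3 (final) for 23.5 h at 37 °C. Viability was then read in the same wells by CellTiter-Fluor fluorescence after a further 30 min.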

**Q.** Which Potency does the source give for `CCCCc1ccc2nc(NC(=O)OC)[nH]c2c1` here?
**A.** 0.114 µM (active)

**Q.** Which Potency does the source give for `C1CCOC1` here?
**A.** inactive

**Q.** With `OCc1c2ccccc2cc2ccccc12` as the compound, how does the Potency read?
**A.** inactive

system: not listed separately; experiment: qHTS assay to identify small molecule antagonists of the thyroid receptor (TR) signaling pathway (AID 743065; active = well fitted curve in the direction sought with a large enough effect in the repeat runs; inconclusive = weak or mixed curves; inactive = no such curve, though single readings can be large; an effect the other way counts as inactive or inconclusive; also: nearly all actives have a fitted effect of over 55% in size; also: potency is read from the fitted curve at half-maximal effect); details: GH3.TRE-Luc, T3-stimulated luciferase inhibition, 23.5 h; series mostly up to 70.3 µM
Procedure, shortened: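 GH3.TRE-Luc rat pituitary cells carrying two TR response elements driving luciferase were plated for 4 h, given compound plus 1 nM T3 (final), and incubated 23.5 h at 37 C. ONE-Glo luminescence measured reporter inhibition; CellTiter-Fluor fluorescence tracked cytotoxicity.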

**Q.** Which Potency does the source give for `O=C1CCCCC1C1CCCCC1` (stereo not given) here?
**A.** inactive

**Q.** For `CCCCN1C[C@H](O)[C@@H](O)[C@H](O)[C@H]1CO`, which Potency is on record?
**A.** inactive

**Q.** For `CC(C)Nc1nc(N)nc(Cl)n1`, which Potency is on record?
**A.** inactive

**Q.** Which Potency does the source give for `CCCCCCCCCCCCOCCOS(=O)(=O)O` here?
**A.** 68.6 µM (active)

**Q.** Which Potency does the source give for `CC(C)C(=O)OCC(C)(C)C(O)C(C)C` (stereo not given) here?
**A.** inactive

**Q.** With `CN1C(=O)CC(c2ccccc2)C1=O` (stereo not given) as the compound, how does the Potency read?
**A.** inactive

**Q.** For `CCCC1CCC(=O)O1` (stereo not given), which Potency is on record?
**A.** inactive

**Q.** With `CC(C)CCCCCCc1ccc(OCCOCCO)cc1` as the compound, how does the Potency read?
**A.** inactive

**Q.** Which Potency does the source give for `C1CSCCS1` here?
**A.** inactive

**Q.** Which Potency does the source give for `CCCNC(C)(C)COC(=O)c1ccccc1` here?
**A.** inactive

**Q.** With `CO[C@@]1(NC(=O)CSCC#N)C(=O)N2C(C(=O)O)=C(CSc3nnnn3C)CS[C@@H]21` as the compound, how does the Potency read?
**A.** inactive

**Q.** With `Cc1ccc(C=O)s1` as the compound, how does the Potency read?
**A.** inactive

**Q.** For `O=C(Cl)c1cccc([N+](=O)[O-])c1`, which Potency is on record?
**A.** inactive

**Q.** For `CC(=O)N(CC(O)CN(C(C)=O)c1c(I)c(C(=O)NCC(O)CO)c(I)c(C(=O)NCC(O)CO)c1I)c1c(I)c(C(=O)NCC(O)CO)c(I)c(C(=O)NCC(O)CO)c1I` (stereo not given), which Potency is on record?
**A.** inactive

**Q.** For `CCCCC(CC)COC(=O)COc1cc(Cl)c(Cl)cc1Cl` (stereo not given), which Potency is on record?
**A.** inactive

**Q.** With `CC(=O)N[C@@H](CC(C)C)C(=O)O` as the compound, how does the Potency read?
**A.** inactive

**Q.** For `CCN(CC)CCNC(=O)COc1ccc(Cl)cc1`, which Potency is on record?
**A.** inactive

**Q.** For `CN1CCC[C@@H]1Cc1c[nH]c2ccc(CCS(=O)(=O)c3ccccc3)cc12`, which Potency is on record?
**A.** 21.1 µM (active)

system: thyroid hormone receptor (rat, GH3 cells); experiment: qHTS assay to identify small molecule agonists of the thyroid receptor (TR) signaling pathway (AID 743066); details: GH3.TRE-Luc cells, TR agonist luciferase, 24 h; series mostly up to 83.9 µM

**Q.** With `O=C1CCCCC1C1CCCCC1` (stereo not given) as the compound, how does the outcome read?
**A.** inactive

**Q.** For `CC(C)NC[C@@H](O)COc1cccc2ccccc12`, which outcome is on record?
**A.** inactive

**Q.** For `CCCCN1C[C@H](O)[C@@H](O)[C@H](O)[C@H]1CO`, which outcome is on record?
**A.** inactive

**Q.** Which outcome does the source give for `CNCCC(Oc1ccccc1OC)c1ccccc1` (stereo not given) here?
**A.** inactive

**Q.** With `CC(C)Nc1nc(N)nc(Cl)n1` as the compound, how does the outcome read?
**A.** inactive

**Q.** Which outcome does the source give for `CCCCCCCCCCCCOCCOS(=O)(=O)O` here?
**A.** inactive

**Q.** With `CC(C)C(=O)OCC(C)(C)C(O)C(C)C` (stereo not given) as the compound, how does the outcome read?
**A.** inactive

**Q.** With `CN(C)CCOc1ccccc1Cc1ccccc1` as the compound, how does the outcome read?
**A.** inactive

**Q.** Which outcome does the source give for `CN1C(=O)CC(c2ccccc2)C1=O` (stereo not given) here?
**A.** inactive

**Q.** With `CCCC1CCC(=O)O1` (stereo not given) as the compound, how does the outcome read?
**A.** inactive

**Q.** For `CCCCNc1ccc(C(=O)OCCN(CC)CC)cc1`, which outcome is on record?
**A.** inactive

**Q.** Which outcome does the source give for `CC(C)CCCCCCc1ccc(OCCOCCO)cc1` here?
**A.** inactive

**Q.** For `C1CSCCS1`, which outcome is on record?
**A.** inactive

**Q.** Which outcome does the source give for `O=C(CC(=O)C(F)(F)F)c1ccccc1` here?
**A.** inactive

**Q.** Which outcome does the source give for `Nc1ccc(Oc2ccc(N)c(N)c2)cc1` here?
**A.** inactive

**Q.** With `CCCNC(C)(C)COC(=O)c1ccccc1` as the compound, how does the outcome read?
**A.** inactive

**Q.** For `CO[C@@]1(NC(=O)CSCC#N)C(=O)N2C(C(=O)O)=C(CSc3nnnn3C)CS[C@@H]21`, which outcome is on record?
**A.** inactive

**Q.** With `Cc1ccc(C=O)s1` as the compound, how does the outcome read?
**A.** inactive

**Q.** With `O=C(Cl)c1cccc([N+](=O)[O-])c1` as the compound, how does the outcome read?
**A.** inactive

**Q.** Which outcome does the source give for `CC(=O)N(CC(O)CN(C(C)=O)c1c(I)c(C(=O)NCC(O)CO)c(I)c(C(=O)NCC(O)CO)c1I)c1c(I)c(C(=O)NCC(O)CO)c(I)c(C(=O)NCC(O)CO)c1I` (stereo not given) here?
**A.** inactive

**Q.** Which outcome does the source give for `CC(C)(C)c1ccc(OC(=O)c2ccccc2O)cc1` here?
**A.** inactive

**Q.** With `CCCCC(CC)COC(=O)COc1cc(Cl)c(Cl)cc1Cl` (stereo not given) as the compound, how does the outcome read?
**A.** inactive

**Q.** With `CC(=O)N[C@@H](CC(C)C)C(=O)O` as the compound, how does the outcome read?
**A.** inactive

**Q.** With `CCN(CC)CCNC(=O)COc1ccc(Cl)cc1` as the compound, how does the outcome read?
**A.** inactive

**Q.** With `CN1CCC[C@@H]1Cc1c[nH]c2ccc(CCS(=O)(=O)c3ccccc3)cc12` as the compound, how does the outcome read?
**A.** inactive

**Q.** With `Cn1cnc2c(F)c(Nc3ccc(Br)cc3Cl)c(C(=O)NOCCO)cc21` as the compound, how does the outcome read?
**A.** inactive

**Q.** With `C[C@@H]1CN(c2c(F)c(F)c3c(=O)c(C(=O)O)cn(C4CC4)c3c2F)C[C@H](C)N1` as the compound, how does the outcome read?
**A.** inactive

**Q.** Which outcome does the source give for `CN1CCN(C2=Nc3ccccc3Oc3ccc(Cl)cc32)CC1` here?
**A.** inactive

**Q.** With `CN(C)CC[C@@H](c1ccc(Cl)cc1)c1ccccn1` as the compound, how does the outcome read?
**A.** inactive

target: Estrogen receptor (Homo sapiens) (UniProt P03372); experiment: qHTS assay to identify small molecule antagonists of the estrogen receptor alpha (ER-alpha) signaling pathway (AID 743069; active = well fitted curve in the direction sought with a large enough effect in the signal ratio in the repeat runs, not every such curve was filed as active; inconclusive = weak or mixed curves, or effect the other way; inactive = no such curve, though single readings can be large or run the other way; the % refers to the signal ratio; also: potency is read from the fitted curve at half-maximal effect); details: HEK293 ER-alpha-UAS-bla, beta-lactamase ratio, antagonist mode; series mostly up to 69.4 µM
Procedure, shortened: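 Estradiol-stimulated ER-alpha-UAS-bla HEK293 cells, 18 hr compound exposure at 37C. LiveBLAzer B/G substrate, 2 hr RT, fluorescence read.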

Chain of Estrogen receptor (Homo sapiens) (P03372 whole entry, looked up): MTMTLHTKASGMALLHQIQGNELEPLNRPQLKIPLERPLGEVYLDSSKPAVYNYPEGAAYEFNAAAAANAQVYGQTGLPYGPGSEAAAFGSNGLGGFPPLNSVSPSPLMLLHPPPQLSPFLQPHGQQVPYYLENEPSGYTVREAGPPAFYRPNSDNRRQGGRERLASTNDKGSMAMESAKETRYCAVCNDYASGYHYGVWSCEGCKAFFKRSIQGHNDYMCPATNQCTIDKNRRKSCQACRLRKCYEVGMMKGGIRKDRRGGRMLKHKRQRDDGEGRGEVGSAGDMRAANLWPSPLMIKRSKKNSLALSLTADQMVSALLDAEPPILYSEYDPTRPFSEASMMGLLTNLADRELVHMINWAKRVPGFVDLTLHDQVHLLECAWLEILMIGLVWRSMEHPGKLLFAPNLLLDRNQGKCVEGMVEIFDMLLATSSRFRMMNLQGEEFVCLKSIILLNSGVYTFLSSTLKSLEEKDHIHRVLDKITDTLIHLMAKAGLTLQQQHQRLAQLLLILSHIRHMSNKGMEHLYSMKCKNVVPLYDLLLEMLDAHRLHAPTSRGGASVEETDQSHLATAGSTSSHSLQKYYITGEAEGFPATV

**Q.** Which Potency does the source give for `O=C1CCCCC1C1CCCCC1` (stereo not given) here?
**A.** inactive

**Q.** For `CCCCN1C[C@H](O)[C@@H](O)[C@H](O)[C@H]1CO`, which Potency is on record?
**A.** inactive

**Q.** With `CNCCC(Oc1ccccc1OC)c1ccccc1` (stereo not given) as the compound, how does the Potency read?
**A.** inactive

**Q.** For `CC(C)C(=O)OCC(C)(C)C(O)C(C)C` (stereo not given), which Potency is on record?
**A.** inactive

**Q.** Which Potency does the source give for `CCCCNc1ccc(C(=O)OCCN(CC)CC)cc1` here?
**A.** inactive

**Q.** For `CCCc1c2oc(C(=O)O)cc(=O)c2cc2c(=O)cc(C(=O)O)n(CC)c12`, which Potency is on record?
**A.** inactive

**Q.** With `CC(C)CCCCCCc1ccc(OCCOCCO)cc1` as the compound, how does the Potency read?
**A.** inactive

**Q.** With `O=C(CC(=O)C(F)(F)F)c1ccccc1` as the compound, how does the Potency read?
**A.** 28 µM [inconclusive] (active)

**Q.** Which Potency does the source give for `CCCCc1ccc2nc(NC(=O)OC)[nH]c2c1` here?
**A.** inactive

**Q.** For `CCCNC(C)(C)COC(=O)c1ccccc1`, which Potency is on record?
**A.** inactive

**Q.** With `CO[C@@]1(NC(=O)CSCC#N)C(=O)N2C(C(=O)O)=C(CSc3nnnn3C)CS[C@@H]21` as the compound, how does the Potency read?
**A.** inactive

**Q.** For `O=C(Cl)c1cccc([N+](=O)[O-])c1`, which Potency is on record?
**A.** inactive

**Q.** For `CC(=O)N(CC(O)CN(C(C)=O)c1c(I)c(C(=O)NCC(O)CO)c(I)c(C(=O)NCC(O)CO)c1I)c1c(I)c(C(=O)NCC(O)CO)c(I)c(C(=O)NCC(O)CO)c1I` (stereo not given), which Potency is on record?
**A.** inactive

**Q.** Which Potency does the source give for `O=C(C(Cl)Cl)N1CCOC12CCCCC2` here?
**A.** inactive

**Q.** With `CC(C)(C)c1ccc(OC(=O)c2ccccc2O)cc1` as the compound, how does the Potency read?
**A.** inactive

**Q.** Which Potency does the source give for `CCCCC(CC)COC(=O)COc1cc(Cl)c(Cl)cc1Cl` (stereo not given) here?
**A.** inactive

**Q.** With `CC(=O)N[C@@H](CC(C)C)C(=O)O` as the compound, how does the Potency read?
**A.** inactive

**Q.** With `CCN(CC)CCNC(=O)COc1ccc(Cl)cc1` as the compound, how does the Potency read?
**A.** inactive

**Q.** Which Potency does the source give for `C[C@@H]1CN(c2c(F)c(F)c3c(=O)c(C(=O)O)cn(C4CC4)c3c2F)C[C@H](C)N1` here?
**A.** inactive

**Q.** For `CN1CCN(C2=Nc3ccccc3Oc3ccc(Cl)cc32)CC1`, which Potency is on record?
**A.** inactive
